Sampled rows, rich in hits. Any-hit rate of the full collection: about 5.7%.
HT1080 IDH1KD tx: qHTS for induction of synthetic lethality in tumor cells producing 2HG: qHTS for the HT-1080-IDH1KD cell line; HT-1080 IDH1 knockdown viability, ATP luminescence, 48 h; actives 2% (n = 360,000); Potency, µM (highest dose often 46.1 µM), without a hit: top-dose activity, negative = toxicity, most hits filed as cytotoxic;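 also: 0% = DMSO wells and -100% = cell-free medium wells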
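Viability of IDH1-knockdown HT-1080 fibrosarcoma cells was assessed by CellTiter-Glo after 48 h at 37 °C with titrated compound; concentration-effect curves were classified by fit quality and response size.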
KB-3-1 tox: qHTS assay for MDR1-selective chemotherapeutics: Primary screen using the parental adenocarcinoma cell KB-3-1; KB-3-1 viability, CellTiter-Glo ATP luminescence, 72 h; Potency, µM (highest dose often 46.1 µM), actives largely listed as cytotoxic; actives 1.4% (n = 400,000); also: nearly all actives have a fitted effect of over 60% in size
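Parental KB-3-1 viability, qHTS format: 72 h compound exposure, 37 °C; CellTiter-Glo; media-only wells and DMSO plates as controls; concentration-effect fits on corrected data.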
KB-V1 cytotox: qHTS assay for MDR1-selective chemotherapeutics: Primary screen using the drug-selected MDR subline cells KB-V1; KB-V1 MDR cells viability, CellTiter-Glo, 72 h; Potency, µM (doses to about 46.1 µM), most hits filed as cytotoxic; actives 3.4% (n = 400,000); also: nearly all actives have a fitted effect of over 60% in size
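KB-V1, DMEM (no phenol red) + 10% FBS; cpd pin-transferred, titration series; 72 h, 37 degrees C; CellTiter-Glo, luminescence. Data normalized, curve-fit.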
HT1080NT lethal: qHTS for induction of synthetic lethality in tumor cells producing 2HG: qHTS for the HT-1080-NT fibrosarcoma cell line | HT-1080-NT fibrosarcoma viability, CellTiter-Glo ATP luminescence, 48 h | Potency, µM (series often up to 46.1 µM), inactives show at the top dose activity, negative = less viability, most hits filed as cytotoxic | actives 1.6% (n = 360,000);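 also: NT is the 2HG producing partner of a matched IDH1 knockdown line; 0% = DMSO-treated cells and -100% = media-only wells without cells; nearly all actives have a fitted effect of over 55% in size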
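Luminescent CellTiter-Glo readout after 48 hours of compound exposure at 37 degrees C defined viability of HT-1080-NT cells. Activity was normalized to DMSO wells and cell-free media wells; concentration-response curves were fitted and assigned curve classes.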
Starred values were filed as active, the others as inactive; i = inactive; ? = inconclusive; / = no result given; [ ] = another dose, or the depositor's remark. Calls follow the shape of the dose curve; as a rule, active = well fitted curve in the direction sought with a large enough effect; inconclusive = small, poorly fitted or top-dose-only effect, or another doubt; inactive = no such curve, though single readings can be large; an effect the other way counts as inactive or inconclusive. Unless noted, % is scaled to controls: 0 for no effect and ±100 for the full control effect; potency is read from the fitted curve at half-maximal effect.

SMILES	HT1080 IDH1KD tx	KB-3-1 tox	KB-V1 cytotox	HT1080NT lethal
O=C(c1ccc2c(=O)n(Cc3ccco3)c(=S)[nH]c2c1)N1CCN(Cc2ccccc2)CC1	?	?	21µM*	-23%
Cc1ccc(NC(=O)Cn2cc(S(=O)(=O)c3ccc(C)cc3)c(=O)c3cc4c(cc32)OCO4)cc1	/	i	i	/
CCOc1ccc(OCC)c(NC(=O)C2CCN(c3ncccn3)CC2)c1	-3%	i	9.2µM*	2%
COc1ccc(NC(=O)C2Cc3c(-c4cccc(NC(C)=O)c4)ccnc3O2)cc1 (stereo unspecified)	?	4.1µM*	?	?
O=C(CN1CCC(C(=O)c2ccc(F)cc2)CC1)NCc1ccccc1F	-9%	?	9.2µM*	-23%
CC(C)(C)OC(=O)N1CC=C2C(C#N)=C(N)C(C#N)(C#N)C(c3cccs3)C2C1 (stereo unspecified)	-24%	i	9.2µM*	-28%
Cc1ccccc1NC(=O)c1c(C)oc2ccc(O)c(CN3CCCC3)c12	/	i	i	/
Cn1c(NCc2cccnc2)nc2c1c(=O)n(Cc1ccccc1F)c(=O)n2C	-8%	?	15µM*	-5%
CCOc1ccc(NC(=O)N2CC3CCCN3c3ccccc32)cc1 (stereo unspecified)	/	i	i	/
FC(F)(F)c1cccc(Sc2cc(C(F)(F)F)nc(-c3ccccn3)n2)c1	-10%	?	16µM*	-1%
Cc1cc2c(n1-c1ccc(C(=O)NCc3ccccc3Cl)cc1)CCCC2	/	i	i	/
CCOC(=O)c1sc2nc(C3CC3)cc(-c3ccc(OC)cc3)c2c1N	6%	i	i	15%
CCCCc1ccc(C2C3=C(CC(C)(C)CC3=O)NC3=C2C(=O)c2ccccc23)cc1 (stereo unspecified)	-19%	?	16µM*	-6%
COc1ccc(S(=O)(=O)N(CCc2ccccc2)CC(=O)N/N=C/c2ccc3c(c2)OCO3)cc1	3%	?	4.6µM*	-3%
CCOc1ccc(-c2nnc(SCC(=O)Nc3cccc(C#N)c3)o2)cc1	/	i	i	/
CCN(CCn1cccn1)Cc1nc(-c2ccccc2)no1	-5%	i	23µM*	0%
Cc1ccc(C(=O)NCc2ccc(N3CCN(C(=O)OC(C)(C)C)CC3)cc2)cc1	10%	i	3.7µM*	7%
Clc1cc(Br)ccc1OCCCn1ccnc1	-1%	?	21µM*	6%
O=C(Cc1ccccc1)Nc1cccc(-c2nnc(-c3ccco3)o2)c1	-3%	i	i	-2%
CCN1CCCc2cc(CN(CCN3CCOCC3)C(=O)Nc3ccc(C)c(C)c3)ccc21	-18%	i	21µM*	-3%
CCOc1ccccc1NC(=O)CSc1nnc2c(CC)c(C)nc(N)n12	-4%	i	15µM*	?
CN1c2ccccc2-c2nc(SCC(=O)Nc3ccccc3C(F)(F)F)ncc2S1(=O)=O	/	i	i	/
COc1cc(-c2noc(C)c2C#CCCN2C(=O)c3ccccc3C2=O)cc(OC)c1OC	/	i	i	/
CCOc1ccc(NC(=O)Cn2c(=O)n(CCCCCC(=O)NCc3ccccc3)c(=O)c3sccc32)cc1	/	?	i	/
CCCN1C(=O)c2[nH]nc(-c3ccccc3O)c2C1c1ccc(OCc2ccccc2)c(OCC)c1 (stereo unspecified)	/	?	i	/
SMILES	HT1080 IDH1KD tx	KB-3-1 tox	KB-V1 cytotox	HT1080NT lethal
O=C1c2oc3ccccc3c(=O)c2C(c2cccnc2)N1Cc1ccco1 (stereo unspecified)	-3%	i	7.3µM*	-9%
CSc1ccc(CCNC(=O)C(C)n2c(C)c3cnn(-c4ccccc4)c(=O)c3c2C)cc1 (stereo unspecified)	/	i	i	/
CC1(C(=O)NCc2ccccc2)Cc2c(-c3ccc(C(N)=O)cc3)ccnc2O1 (stereo unspecified)	1.5µM*	8.2µM*	i	?
CCOC(=O)c1c2c(n(-c3ccc(OC)cc3)c1C)C(=O)C(=O)c1ccccc1-2	8.2µM*	?	?	15µM*
OCc1nc2ccccc2n1Cc1ccc(Cl)cc1	-9%	i	i	0%
COC(=O)Cn1c(=NC(=O)c2ccc(S(=O)(=O)N3CCc4ccccc4C3)cc2)sc2cc(OC)ccc21	-3%	i	?	2%
CCN(CC)S(=O)(=O)c1cc(-c2nnc(Nc3ccc(OC)c(C(N)=O)c3)c3ccccc23)ccc1C	/	i	i	/
CCCCSCCCNC(=O)CN1C(=O)c2cccnc2Oc2ccc(Cl)cc21	/	i	i	/
COC(=O)CS(=O)(=O)c1nc2ccccc2nc1N1CCCCC1	/	i	i	/
CC(C)(C)c1ccc(CN(Cc2ccco2)c2cnc(S(C)(=O)=O)nc2C(=O)Nc2ccc(F)cc2)cc1	/	i	i	/
CCCc1ccc(OC(=O)c2sc3ncn(Cc4cccc(F)c4)c(=O)c3c2C)cc1	/	i	i	/
CCOC(=O)N1CCN(C(=O)c2cc3sccc3n2C)CC1	2%	i	13µM*	15%
COc1ccc(NC(=O)CSc2ccc(-c3ccco3)nn2)cc1OC	0%	i	?	-10%
C=C1C=C(C(F)F)n2ncc(C(=O)NCc3ccc(Cl)cc3Cl)c2N1	/	i	i	/
O=C(CCC(=O)N1CCCCCC1)Nc1ccc([N+](=O)[O-])cc1	?	i	i	6.5µM*
O=C(c1ccc2c(c1)OCO2)N1CCN(c2cccc(C(F)(F)F)c2)CC1	?	13µM*	16µM*	18µM*
CCn1cc(C(=O)OCC(=O)Nc2cccc(C(C)=O)c2)c(=O)c2ccc(C)nc21	/	i	?	/
N#Cc1ccc(COC(=O)c2cccnc2Cl)cc1	17%	i	i	15%
Cc1ccc2nc(C)c(C(=O)NN=C3CCN(C)CC3)n2c1	5.2µM*	i	i	5.2µM*
Cc1nn(-c2ccc(N3CCOCC3)nn2)c(C)c1CCC(=O)NCc1ccc(Cl)cc1	/	i	i	/
CCOc1cc(/C=N/NC(=O)CN(CCc2ccccc2)S(=O)(=O)c2ccc(NC(C)=O)cc2)ccc1O	-18%	i	?	?
CC(=O)Nc1ccc(-c2ccnc3c2CC(C)(C(=O)Nc2cccc(C(F)(F)F)c2)O3)cc1 (stereo unspecified)	?	i	?	?
COc1ccc(N(C(=O)c2ccccc2)S(=O)(=O)c2cccs2)cc1	?	i	i	16µM*
CS(=O)(=O)N1CCc2cc(C(=O)Nc3cccc(F)c3)ccc21	/	i	i	/
Cc1ccc(NC(=O)CN2CCc3ccccc3C2)cc1S(=O)(=O)N1CCOCC1	1%	i	8.2µM*	1%
O=C(NCCN1C(=O)S/C(=C\c2ccc(F)cc2)C1=O)C1CCN(S(=O)(=O)c2cccs2)CC1	15%	i	i	4%
CN(Cc1ccc(F)cc1)C(=O)CNC(=O)c1ccc2c(c1)OCO2	-1%	i	i	-4%
COc1ccc(OC)c(NC(=O)c2c(NCc3ccc(N(C)C)cc3)sc3c2CCCC3)c1	/	i	i	/
O=C(CSc1cccc[n+]1[O-])Nc1ccccc1Oc1ccccc1	6.5µM*	i	?	8.2µM*
